{"source": "PubChem BioAssay (NCATS)", "note": "Inconclusive results are not listed. Activity calls are given as the source filed them. Calls come from the whole dose curve. Numbered stars: 1 amine (or outer) side, 2 acyl side, 3 side chain; on linkers, the order of the positions; unused ones are H or OH. Bridge positions count the residues as written; N and C are the ends. Square brackets hold non-standard residues; d marks the D form. Peptide text beside a SMILES is read from it. I, II: the chains in the order shown. Actinocin(9to1) = Cc1c2oc3c(C)ccc(C(=O)[*:1])c3nc-2c(C(=O)[*:2])c(N)c1=O; NMeV = CN[C@H](C(=O)O)C(C)C; Sar = CNCC(=O)O; note: potency is the fitted concentration of half-maximal effect"}
{"assay": "Cell Viability - MRC5 (AID 434);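 note: cells exposed to compound for 40 hours at 37 °C; potency reflects cytotoxicity seen as loss of intracellular ATP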", "details": "MRC5 lung fibroblast viability, qHTS", "how_it_was_run": "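MRC5 normal human lung fibroblasts (1500/well) were treated with compounds for 40 hr at 37 °C in complete medium, and viable cells were measured as intracellular ATP by CellTiter-Glo luminescence. AC50 came from Hill fits, normalized to DMSO and 100 uM tamoxifen.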"}
{"smiles": "O=c1ccc2ccccc2o1", "Potency": "> 92 µM (inactive)"}
{"smiles": "CC/C(=C(/CC)c1ccc(O)cc1)c1ccc(O)cc1", "Potency": "> 92 µM (inactive)"}
{"smiles": "Cc1c2oc3c(C)ccc(C(=O)N[C@@H]4C(=O)N[C@H](C(C)C)C(=O)N5CCC[C@H]5C(=O)N(C)CC(=O)N(C)[C@@H](C(C)C)C(=O)O[C@@H]4C)c3nc-2c(C(=O)N[C@@H]2C(=O)N[C@H](C(C)C)C(=O)N3CCC[C@H]3C(=O)N(C)CC(=O)N(C)[C@@H](C(C)C)C(=O)O[C@@H]2C)c(N)c1=O", "note": "(I: T[dV]P[Sar][NMeV] / II: T[dV]P[Sar][NMeV]; ester I:1-I:C, II:1-II:C; linker I:N-II:N via Actinocin(9to1))", "Potency": "> 92 µM (inactive)"}
{"smiles": "O=C1OC(c2ccc(O)cc2)(c2ccc(O)cc2)c2ccccc21", "Potency": "> 92 µM (inactive)"}
{"smiles": "O=C(O)CCCCC(=O)O", "Potency": "> 92 µM (inactive)"}
{"smiles": "COC1=CC(=O)C[C@@H](C)[C@]12Oc1c(Cl)c(OC)cc(OC)c1C2=O", "Potency": "> 92 µM (inactive)"}
{"smiles": "CN(C)/N=N/c1nc[nH]c1C(N)=O", "Potency": "> 92 µM (inactive)"}
{"smiles": "Oc1c(I)cc(Cl)c2cccnc12", "Potency": "44.2 µM (active)"}
{"smiles": "NC(=NCCCCCCN=C(N)/N=C(\\N)Nc1ccc(Cl)cc1)/N=C(\\N)Nc1ccc(Cl)cc1", "Potency": "50 µM (active)"}
{"smiles": "C[C@]12CC[C@@H]3c4ccc(O)cc4CC[C@H]3[C@@H]1CC[C@@H]2O", "Potency": "> 92 µM (inactive)"}
{"smiles": "CCCCCCc1ccc(O)cc1O", "Potency": "> 92 µM (inactive)"}
{"smiles": "CC(O)C(=O)O", "note": "(stereo unspecified)", "Potency": "> 92 µM (inactive)"}
{"smiles": "C=CCc1ccc(O)c(OC)c1", "Potency": "> 92 µM (inactive)"}
{"smiles": "Nc1ccc(C(=O)O)cc1", "Potency": "> 92 µM (inactive)"}
{"assay": "Cell Viability - SK-N-SH (AID 435)", "details": "SK-N-SH neuroblastoma cell viability qHTS", "how_it_was_run": "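qHTS cytotoxicity: CellTiter-Glo ATP luminescence after 40 h compound exposure of human neuroblastoma SK-N-SH cells at 37 °C. AC50 derived by Hill-equation fitting, with DMSO as basal and 100 uM tamoxifen as full inhibition.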"}
{"smiles": "O=c1ccc2ccccc2o1", "Potency": "> 92 µM (inactive)"}
{"smiles": "COc1cccc2c1C(=O)c1c(O)c3c(c(O)c1C2=O)C[C@@](O)(C(=O)CO)C[C@@H]3O[C@H]1C[C@H](N)[C@H](O)[C@H](C)O1", "Potency": "0.0168 µM (active)"}
{"smiles": "Cc1c2oc3c(C)ccc(C(=O)N[C@@H]4C(=O)N[C@H](C(C)C)C(=O)N5CCC[C@H]5C(=O)N(C)CC(=O)N(C)[C@@H](C(C)C)C(=O)O[C@@H]4C)c3nc-2c(C(=O)N[C@@H]2C(=O)N[C@H](C(C)C)C(=O)N3CCC[C@H]3C(=O)N(C)CC(=O)N(C)[C@@H](C(C)C)C(=O)O[C@@H]2C)c(N)c1=O", "note": "(I: T[dV]P[Sar][NMeV] / II: T[dV]P[Sar][NMeV]; ester I:1-I:C, II:1-II:C; linker I:N-II:N via Actinocin(9to1))", "Potency": "> 92 µM (inactive)"}
{"smiles": "O=C1OC(c2ccc(O)cc2)(c2ccc(O)cc2)c2ccccc21", "Potency": "> 92 µM (inactive)"}
{"smiles": "O=C(O)CCCCC(=O)O", "Potency": "> 92 µM (inactive)"}
{"smiles": "CN(C)/N=N/c1nc[nH]c1C(N)=O", "Potency": "> 92 µM (inactive)"}
{"smiles": "Oc1c(I)cc(Cl)c2cccnc12", "Potency": "38.6 µM (active)"}
{"smiles": "NC(=NCCCCCCN=C(N)/N=C(\\N)Nc1ccc(Cl)cc1)/N=C(\\N)Nc1ccc(Cl)cc1", "Potency": "46.5 µM (active)"}
{"smiles": "CCCCCCc1ccc(O)cc1O", "Potency": "> 92 µM (inactive)"}
{"smiles": "CC(O)C(=O)O", "note": "(stereo unspecified)", "Potency": "> 92 µM (inactive)"}
{"smiles": "C=CCc1ccc(O)c(OC)c1", "Potency": "> 92 µM (inactive)"}
{"smiles": "Nc1ccc(C(=O)O)cc1", "Potency": "> 92 µM (inactive)"}
